{"source": "PubChem BioAssay (Tox21)", "note": "Inconclusive results are not listed. A number with no mark means an inactive call. Active and inactive are the calls of the source. Calls come from the whole dose curve."}
{"assay": "qHTS assay to identify small molecule agonists of the AP-1 signaling pathway - cell viability counter screen (AID 1159525); note: nearly all actives have a fitted effect of over 55% in size", "details": "ME-180 AP-1-bla cells viability, ATP luminescence, 5 h; series mostly up to 76.8 µM", "text": "National Center for Advancing Translational Sciences [NCATS]\nNIH Chemical Genomics Center [NCGC]\nU.S. Environmental Protection Agency [EPA]\nNational Institutes of Environmental Health Sciences [NIEHS]\nNational Toxicology Program [NTP]\nU.S. Food and Drug Administration [FDA]\nActivator protein-1 (AP-1), a transcription factor, plays an important role in tumor genesis by regulating genes involved in cell proliferation, differentiation, apoptosis, and angiogenesis. AP-1 activity is induced by a complex network of signaling pathways that involves extracellular signals, such as growth factors. The AP-1 protein complex formed from c-Fos and c-Jun binding to the AP-1 response element results in transcriptional activation of genes containing such elements within their promoter.\nLow molecular weight molecules have been discovered and developed to modulate various components of these signaling pathways, for example, MAP kinase inhibitors. However, many points of pathway modulation remain untested due to the lack of chemical probes making this signaling locus of general interest.\nUsing a beta-lactamase reporter-gene under control of the AP-1 response element, a cell-based assay [CellSensor(TM) AP-1-bla ME-180 developed by Invitrogen Corp.] was used to measure EGF-induced signaling. The Tox21 10K library compounds were measured for their ability to positively modulate the action of EC50 EGF on reporter gene activity. Compounds were screened in a 15-pt titration series in 1536-well format. The cytotoxicity of the Tox21 compound library against this cell line was tested in parallel by measuring the intra cellular ATP content in the same wells.\nTox21 Assay Protocol Summary:\n2500 cells/5uL in Opti-MEM medium containing 0.5% dialyzed FBS, 0.1 mM NEAA, 1 mM sodium pyruvate and 10 mM HEPES was dispensed into 1536-well black wall/clear bottom plates using a Multidrop dispenser and cells were cultured at 37 degrees Celsius overnight. Next day 23 nL of compounds dissolved in DMSO, positive controls or DMSO were delivered to each well using a pin tool. The plates were incubated at 37 degrees Celsius for 5 hours. 1 uL of LiveBLAzerTM B/G FRET substrate (Solution A+B+C+D) was added to each well using a Flying Reagent Dispenser. After incubated at room temperature for 2.5 hours the plates were measured on an EnVision plate reader at Excitation 405nm, Emission1=460nm and Emission 2=530nm. The %Activity was determined from the ratio of 460nm/530nm.\nAfter the plates were read for Beta-Lactamase assay on Envision; 3 ul Cell Titer Glo (Promega) was added to measure the cytotoxicity and the plates were then incubated at RT in dark for 30 min. The luminescence was read on ViewLux (Perkin Elmer, Shelton, CT) using 6 sec exposure. ViewLux data was expressed as relative luminescence units.\nFor primary data analysis, raw plate reads for each titration point were first normalized relative to […] EGF control (100%) and DMSO only wells (basal, 0%).\nFor primary data analysis for viability assay, raw plate reads for each titration point were first normalized Tetra n-octyl ammonium bromide control (-100%) and DMSO (control, 100%)."}
{"smiles": "C[Si](C)(C)O[Si](C)(C)O[Si](C)(C)C", "outcome": "inactive"}
{"smiles": "C=CC(C)(O)CC/C=C(/C)CCC=C(C)C", "note": "(stereo not given)", "outcome": "inactive"}
{"smiles": "CC1(C)[C@@H]2CC[C@]3(C2)[C@@H]1C(=O)CCC3(C)C", "outcome": "inactive"}
{"smiles": "Nc1ccc(F)cc1F", "outcome": "inactive"}
{"smiles": "CO[C@@H]1COCC[C@@H]1N[C@@H]1CC[C@@](C(=O)N2CCc3ncc(C(F)(F)F)cc3C2)(C(C)C)C1", "outcome": "inactive"}
{"smiles": "CCCc1nc(C)c2c(=O)[nH]c(-c3cc(S(=O)(=O)N4CCN(CC)CC4)ccc3OCC)nn12", "outcome": "inactive"}
{"smiles": "CCN(CC)CC(=O)OCC(=O)[C@@]1(O)CC[C@H]2[C@@H]3CCC4=CC(=O)CC[C@]4(C)[C@H]3[C@@H](O)C[C@@]21C", "outcome": "inactive"}
{"smiles": "COC=O", "viability change, negative = cytotoxic": "12.8% [at 6.97 µM]"}
{"smiles": "COc1ccc(C(=O)Nc2ccccc2)cc1[N+](=O)[O-]", "outcome": "inactive"}
{"smiles": "N#Cc1ccc(CC(=O)c2cccc(C(F)(F)F)c2)cc1", "outcome": "inactive"}
{"smiles": "CC1(C)CC(=O)CC(C)(C)N1", "outcome": "inactive"}
{"smiles": "Clc1nc2ccccc2nc1Cl", "outcome": "inactive"}
{"smiles": "C1=COCCC1", "outcome": "inactive"}
{"smiles": "CC1(C)C(=O)NC(=O)N1CO", "outcome": "inactive"}
{"smiles": "CC(C)=CCC/C(C)=C/C=N/O", "outcome": "inactive"}
{"smiles": "O=C(C1CCCCC1)N1CC(=O)N2CCCc3ccccc3C2C1", "note": "(stereo not given)", "outcome": "inactive"}
{"smiles": "CCOC(OCC)OCC", "outcome": "inactive"}
{"smiles": "NCCOCCOCCN", "outcome": "inactive"}
{"smiles": "C[C@]12CCC(=O)C=C1[C@@H]1C[C@@H]1[C@H]1[C@@H]3[C@@H]4C[C@@H]4[C@@]4(CCC(=O)O4)[C@@]3(C)CC[C@@H]12", "outcome": "inactive"}
{"smiles": "CCC1=C(C)CN(C(=O)NCCc2ccc(S(=O)(=O)NC(=O)NC3CCC(C)CC3)cc2)C1=O", "note": "(stereo not given)", "outcome": "inactive"}
{"smiles": "CCOc1cc(OCC)c(C(C)=O)cc1OCC", "outcome": "inactive"}
{"smiles": "CC(C)(C)N", "outcome": "inactive"}
{"smiles": "Cc1nc(C)c(C)nc1C", "outcome": "inactive"}
{"smiles": "CCCCOC(=O)C(C)Oc1ccc(Oc2ccc(C(F)(F)F)cn2)cc1", "note": "(stereo not given)", "outcome": "inactive"}
{"smiles": "C=C(C)C(=O)OCCCCCCCCCCOC(=O)C(=C)C", "outcome": "inactive"}
{"smiles": "NC(=O)c1cc[n+](CC2=C(C(=O)[O-])N3C(=O)[C@@H](NC(=O)Cc4cccs4)[C@H]3SC2)cc1", "outcome": "inactive"}
{"smiles": "O=C(N[C@@H](Cc1ccccc1)[C@@H](O)C(=O)N1C[C@@H](O)[C@@H](O)C1)c1cc2cc(Cl)ccc2[nH]1", "outcome": "inactive"}
{"smiles": "O=c1[nH]nc(-c2ccc([N+](=O)[O-])o2)o1", "outcome": "inactive"}
{"smiles": "CC(C)NC(=O)c1ccccc1N", "outcome": "inactive"}
{"smiles": "CC(C)=CCCC(C)C=O", "note": "(stereo not given)", "outcome": "inactive"}
{"smiles": "Cc1ccc2ccccc2c1[N+](=O)[O-]", "outcome": "inactive"}
{"smiles": "C[C@H](CN1CCCC1)C(=O)c1ccc(C(F)(F)F)cc1", "outcome": "inactive"}
{"smiles": "C=CC(C)CCC=C(C)C", "note": "(stereo not given)", "outcome": "inactive"}
{"smiles": "C=C[Si](OCC)(OCC)OCC", "outcome": "inactive"}
{"smiles": "COC(=O)/C=C/C(C)=C\\C=C\\C(C)=C\\C=C\\C=C(C)\\C=C\\C=C(C)\\C=C\\C(=O)O", "outcome": "inactive"}
{"smiles": "OCCOc1cccc(OCCO)c1", "outcome": "inactive"}
{"smiles": "N#CCCCC(C#N)CCC#N", "note": "(stereo not given)", "outcome": "inactive"}
{"smiles": "Cc1ccc(NC(=O)c2ccc(CN3CCN(C)CC3)cc2)cc1Nc1nccc(-c2cccnc2)n1", "outcome": "inactive"}
{"smiles": "CCCC(=O)OCc1ccccc1", "outcome": "inactive"}
{"smiles": "CC(=O)Nc1ccn(C2COC(COC(=O)c3ccccc3)O2)c(=O)n1", "note": "(stereo not given)", "outcome": "inactive"}
